Among all 16,000 compounds or so, about 5,700 (36%) were called active. Roughly 24% stayed inconclusive and do not appear here. The call rests on the fitted dose curve; in most records, active means well fitted curve in the direction sought with a large enough effect; inconclusive means small, poorly fitted or top-dose-only effect, or effect the other way; inactive means no such curve, though single readings can be large or run the other way. The list shows a part of the results. Peptide text beside a SMILES is read from it. * marks the point of attachment. Cbz = O=C(OCc1ccccc1)*
What follows are compounds tested against Cytochrome P450 1A2 (Homo sapiens) (UniProt P05177) (assay: Cytochrome panel assay with activity outcomes). Conditions: recombinant CYP, pro-luciferin dealkylation, luminescence, p450-cyp1a2; series mostly up to 57.1 µM; activity, negative = inhibition: at the top concentration.
Sequence of Cytochrome P450 1A2 (Homo sapiens) (P05177 whole entry, looked up): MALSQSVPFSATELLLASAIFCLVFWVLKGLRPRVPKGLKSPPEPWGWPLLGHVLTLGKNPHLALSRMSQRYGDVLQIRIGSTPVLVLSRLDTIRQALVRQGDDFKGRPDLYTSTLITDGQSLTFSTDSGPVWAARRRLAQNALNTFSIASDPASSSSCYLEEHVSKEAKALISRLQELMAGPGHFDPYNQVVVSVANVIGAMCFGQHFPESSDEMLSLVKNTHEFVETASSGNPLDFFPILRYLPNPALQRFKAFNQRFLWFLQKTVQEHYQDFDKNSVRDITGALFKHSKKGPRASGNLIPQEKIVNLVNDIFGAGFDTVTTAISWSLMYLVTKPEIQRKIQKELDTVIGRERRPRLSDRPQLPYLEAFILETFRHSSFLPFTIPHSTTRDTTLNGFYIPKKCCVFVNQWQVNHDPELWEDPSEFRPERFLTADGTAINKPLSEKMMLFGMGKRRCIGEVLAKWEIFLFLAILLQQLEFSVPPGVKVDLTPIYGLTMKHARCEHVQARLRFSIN
On the % scale 0 is the no-effect control and ±100 the full control effect.

Compound | activity, negative = inhibition | AC50
CCn1c(SCC(=O)NC2CCCc3ccccc32)nnc1-c1cccs1 (centres undefined) | -21.7% (inactive) | –
Cc1cc(C)n(-c2nc3c(c(=O)[nH]c(=O)n3C)n2CC(C)C)n1 | -18.7% (inactive) | –
O=C(/C=C\c1ccc2c(c1)OCO2)c1ccc(F)cc1 | -4.56% [at 11.4 µM] (inactive) | –
CCn1c(SCC(=O)NC2CCCCC2)nnc1-c1cc2cccc(OC)c2o1 | – | 8.91 µM (active)
CCOc1ccc(C(=O)Nc2ccc(Cl)cn2)cc1Cl | – | 1.26 µM (active)
Nc1ccc(N=Nc2c(S(=O)(=O)O)cc3ccccc3c2S(=O)(=O)O)cc1 | -20.9% [at 2.29 µM] (inactive) | –
COC(=O)/C=C/CSC1=N/C(=C/c2ccc(-n3cncn3)cc2)C(=O)N1 | – | 1 µM (active)
COc1cccc(/C(O)=C2/C(=O)C(=O)N(c3ccccn3)C2c2ccc(OC)c(OC)c2)c1 (centres undefined) | 12% (inactive) | –
CCC(=O)n1nc(-c2ccc(OC)cc2)nc1N | – | 2 µM (active)
N#Cc1c(NC(=O)C(F)(F)F)sc2c3c(=O)c4ccccc4c(=O)c=3oc3ccccc3c12 | – | 1 µM (active)
COC(=O)N[C@H](c1ccccc1)[C@@]1(C)C[C@@H]1[C@@H](C)C(=O)Nc1ccc2ccccc2c1 | – | 12.6 µM (active)
COc1ccc(CCNC(=O)C2CCN(S(=O)(=O)c3cccc4nsnc34)CC2)cc1OC | -0.953% (inactive) | –
Clc1ccccc1NN(Cc1ccccn1)c1ccccc1Cl | -22.4% [at 2.29 µM] (inactive) | –
N#Cc1cccc(-c2nccc(NCc3ccccc3)n2)c1 | – | 0.501 µM (active)
COc1cccc(N=Cc2c[nH][nH]c2=O)c1 | – | 1 µM (active)
CCOc1ccccc1Oc1c(C)oc2cc(OC(=O)c3ccco3)ccc2c1=O | -30% (inactive) | –
Cn1c(=O)[nH]c2ncn(C)c2c1=O | -4.02% (inactive) | –
CC(=O)N1N=C(c2cccc([N+](=O)[O-])c2)OC1c1ccccc1Cl (centres undefined) | – | 14.1 µM (active)
CC(C)N(CCC(=O)c1ccc2ccccc2c1)Cc1ccccc1 | – | 3.98 µM (active)
COc1ccc(NC(=O)COC(=O)c2c(-c3ccccc3)noc2C)cc1 | – | 12.6 µM (active)
Cc1nc2cnc(N(C)C)nc2n(CCC#N)c1=O | – | 10 µM (active)
O=C(Nc1ccnc(-c2cccnc2)n1)c1cccc(Cl)c1Cl | – | 0.562 µM (active)
CC1CCN(c2ccc(S(=O)(=O)Nc3cc(C(=O)O)cc(C(=O)O)c3)cc2[N+](=O)[O-])CC1 | -20.9% (inactive) | –

Compound | activity, negative = inhibition | AC50
COc1ccc(-n2c(=O)[nH]cc(C(=O)Nc3ccc4c(c3)OCCO4)c2=O)cc1 | -16.7% (inactive) | –
CO[C@H]1COC(=O)CCC[C@H](C)[C@H](OC)COC(=O)C/C=C\[C@@H]1C | -3.93% [at 11.4 µM] (inactive) | –
O=C(NCCc1ccc(O)cc1)c1ccc(Cl)cc1 | – | 14.1 µM (active)
Cn1c(=NC(=O)CCl)sc2ccccc21 | – | 2.24 µM (active)
O=C(CN(c1ccccc1)S(=O)(=O)c1ccccc1[N+](=O)[O-])NN=C1CCCCCCC1 | -0.283% (inactive) | –
CCOc1cc(NC(=O)c2cccs2)c(OCC)cc1NC(=O)c1ccco1 | -27% (inactive) | –
O=C(NCC(c1cccnc1)N1CCOCC1)Nc1ccccc1 (centres undefined) | – | inactive
CN(C(=S)NC(=O)c1ccccc1Br)C1CCCCC1 | – | 14.1 µM (active)
Clc1cccc2c1CN(C1=NCCN1)C2 | – | 0.398 µM (active)
C=CCNc1nc(Cl)nc(Nc2ccc(OC)cc2)n1 | – | 2.51 µM (active)
COc1ccc(C(=O)NC(=S)NC(C)(C)C)cc1Br | – | 0.562 µM (active)
COc1ccc(NC(=O)N2CC3(CCN(C(=O)c4cnccn4)CC3)C2)cc1 | -0.562% (inactive) | –
NCCSCCC(=O)O | -2.89% [at 11.4 µM] (inactive) | –
Cc1cccc(CNc2ncncc2-c2cccnc2)c1 | – | 0.794 µM (active)
CC(=O)c1ccc(OC(=O)C2c3ccccc3Oc3ccccc32)cc1 | – | 4.47 µM (active)
O=C(CNC(=O)/C(=C\c1ccccc1)NC(=O)c1ccc(Br)cc1)OCc1ccccc1 | -27.8% (inactive) | –
Cc1c(Cl)c([N+](=O)[O-])nn1Cc1ccc(C(=O)N/N=C\c2cc(Cl)ccc2O)o1 | – | 1.58 µM (active)
CCn1c(=O)c2c(nc3n2CCS3)n(C)c1=O | -29% (inactive) | –
COCCn1c(=O)c(-c2ccc(F)cc2)nc2cnc(Oc3ccccc3)nc21 | – | 0.794 µM (active)
CC[C@@H]1OC(=O)[C@H](C)[C@H](O[C@@H]2C[C@](C)(OC)[C@H](O)[C@H](C)O2)[C@H](C)[C@H](O[C@@H]2O[C@@H](C)C[C@@H](N(C)C)[C@@H]2O)[C@](C)(O)C[C@H](C)C(=NOCOCCOC)[C@H](C)[C@H](O)[C@]1(C)O | -3% [at 25.6 µM] (inactive) | –
O=[N+]([O-])c1ccc(S(=O)(=O)Cc2ccccc2)c2nonc12 | -5.25% [at 2.29 µM] (inactive) | –
CCOC(=O)c1c(C)[nH]c2ccc3c(c12)CN1CCc2cc(OC)ccc2[C@@H]1O3 | – | 0.158 µM (active)
O=C1[C@H]2[C@H]3[C@H](O)[C@H](O)C/C(=N/OCc4ccccc4)[C@@H]3CC[C@@H]2C(=O)N1C[C@@H]1CCCO1 | 1.8% [at 11.4 µM] (inactive) | –

Compound | activity, negative = inhibition | AC50
Cc1cccc(CNc2ncncc2-c2cccc(C#N)c2)c1 | – | 2.51 µM (active)
CS(=O)(=O)N1CCC2(CCCN(C(=O)Nc3cccc(F)c3)C2)CC1 | -19.7% (inactive) | –
CO[C@@H]1COC(=O)[C@H](C)NC(=O)[C@@H](C)COC(=O)CCC[C@H]1C | -10.3% [at 11.4 µM] (inactive) | –
COc1cccc([C@@H]2Oc3ccc(OC)cc3C(=O)[C@H]2O)c1 | 2.62% [at 11.4 µM] (inactive) | –
O=C(O)c1ccc2c(c1)C(=O)N(C(Cc1ccc(O)cc1)C(=O)O)C2=O (centres undefined) | 3.34% (inactive) | –
CC(C)[C@H](NC(=O)OCc1ccccc1)C(=O)N[C@H](C=O)Cc1ccccc1 (Cbz-Val-Phe-aldehyde) | -20.6% (inactive) | –
CN1CCCN(S(=O)(=O)c2ccc3c(c2)OCCO3)CC1 | -5.13% (inactive) | –
CN(C)c1ncc2nc(CCc3ccccc3)c(=O)n(Cc3ccc(F)cc3)c2n1 | – | 10 µM (active)
CCOC(=O)N1CCN(S(=O)(=O)Cc2ccccc2)CC1 | -29.3% (inactive) | –
Cc1ccccc1CN1C2=NCCN2C(=O)C2=C1CCN(Cc1ccccc1)C2 | -2.99% [at 11.4 µM] (inactive) | –
CCC(C)N1C(=O)S/C(=C/c2ccc(Sc3nc4ccccc4[nH]3)o2)C1=O (centres undefined) | – | 2 µM (active)
Cc1cc(-c2ccccc2)[nH]c(=O)c1S(=O)(=O)c1ccc(Cl)cc1 | -18.9% (inactive) | –
COCCn1c(=O)c(-c2cc(F)cc(F)c2)nc2cnc(Oc3ccccc3)nc21 | – | 5.01 µM (active)
Cn1c(=O)c(-c2cccc(C#N)c2)nc2cnc(Oc3ccccc3)nc21 | – | 1.58 µM (active)
Cc1ccccc1-c1cncnc1NCc1cccnc1 | – | 15.8 µM (active)
COc1ccc(N2CCN(Cc3nc4c(c(=O)[nH]c(=O)n4C)n3CCCc3ccccc3)CC2)cc1 | -8.33% (inactive) | –
COc1ccc2nc(C)cc(SCC(=O)Nc3c(C)cc(C)cc3C)c2c1 | -12.6% (inactive) | –
CCOc1ccc(NC(=O)N2CCC(c3ccc(C)cc3)C2)cc1 (centres undefined) | -21.5% (inactive) | –
CN(C(=O)C(Cl)Cl)c1ccc(OC(=O)c2ccco2)cc1 | -3.35% [at 25.6 µM] (inactive) | –
CO[C@H]1COC(=O)[C@H]2CCCN2C(=O)[C@@H](C)COC(=O)C/C=C\[C@@H]1C | -1.05% [at 11.4 µM] (inactive) | –
CCOC(=O)c1cnn(CCOC(=O)C(C)(C)C)c1NC(=O)C(C)(C)C | -8.6% (inactive) | –
CCOC(=O)c1ccc(N2C(=O)CC(Nc3ccc(CCO)cc3)C2=O)cc1 (centres undefined) | 6.03% (inactive) | –
CCOC(=O)C1=C(C)NC(C)=C(C(=O)OCC)C1c1sccc1C | – | 5.01 µM (active)

Compound | activity, negative = inhibition | AC50
Cc1cc(C(=O)OCC(=O)NCCC(C)C)c2ccccc2n1 | – | 4.47 µM (active)
CN1CCN(CCCN)CC1 | -19.9% [at 11.4 µM] (inactive) | –
CCCOc1ccc(/C=C/C(=O)Nc2ccc([N+](=O)[O-])cc2C)cc1 | -11.5% (inactive) | –
CCOC(=O)C1=C(C)NC2(O)c3ccccc3C(=O)C12O (centres undefined) | – | 20 µM (active)
O=C(CSc1nnc(-c2ccc(Cl)cc2Cl)n1C1CCCCC1)NC1CCS(=O)(=O)C1 (centres undefined) | 0.975% (inactive) | –
CS(=O)(=O)Nc1ccc(C(=O)N2CCN(c3ccccc3)CC2)cc1 | -6.89% (inactive) | –
Clc1ccc(-c2nnc(-c3ccccc3)c(N3CCSCC3)n2)cc1 | – | 1.12 µM (active)
O=C(O)CCC(=O)Nc1ccc(C(=O)N2CCCCC2)cc1 | -4.13% (inactive) | –
Cc1ccc(S(=O)(=O)N[C@H]2COC(=O)[C@H](C)COC(=O)[C@H](C)NC(=O)C/C=C\[C@H]2C)cc1 | 4.67% [at 11.4 µM] (inactive) | –
Clc1ccc(CSc2nccn2Cc2ccccc2)cc1 | – | 25.1 µM (active)
CCCNC(=O)OC[C@@H]1O[C@H](CCO/N=C\[C@@H](C)[C@H](OCc2ccccc2)C(C)C)C=C[C@@H]1Oc1ccc(OC)cc1 | -5.94% [at 11.4 µM] (inactive) | –
CCOc1ccc(-n2c(SCC(=O)Nc3ccc(OC)cc3OC)nc3c(c2=O)SCC3)cc1 | -16.2% (inactive) | –
O=Nc1c(O)n(Cc2ccc(Cl)cc2)c2ccccc12 | – | 14.1 µM (active)
CC(C)(C)c1ccc(OCC(=O)NNC(=O)CCc2ccccc2)cc1 | -12.7% (inactive) | –
c1ccc(N2CCN(CCCOc3ccc4c(c3)OCO4)CC2)cc1 | – | 12.6 µM (active)
CC(=O)NC1=NC(=O)C(C)S1 (centres undefined) | 1.33% (inactive) | –
c1ccc2oc(C3=NCCN3)cc2c1 | – | 5.01 µM (active)
CCNc1ncc2nc(-c3ccc(Cl)cc3)c(=O)n(C3CC3)c2n1 | – | 0.501 µM (active)
CN(C)CCn1nnnc1SCC1=C(C(=O)O)N2C(=O)[C@@H](NC(=O)Cc3csc(N)n3)[C@@H]2SC1 | -6.52% [at 25.6 µM] (inactive) | –
COc1ccc2[nH]cc(CCNc3nc(-c4cccnc4)nc4ccccc34)c2c1 | – | 0.501 µM (active)

Reference: PubChem BioAssay AID1851 (National Center for Advancing Translational Sciences (NCATS), 2009)
